Bioassay records from PubChem BioAssay.
This is a sample that favours compounds with a hit; in the whole collection about 4.1% have one here.
DAX1 inh-1 – DAX1 (NR0B1) inhibitors, primary screen, cell-based, HEK293, Gal4-DAX1, luciferase luminescence; 340,000 tested, 0.99% active; Nuclear receptor subfamily 0 group B member 1 (Homo sapiens), P51843; inhibition, % at 6.75 µM; HEK293 Gal4-DAX1 luciferase reporter;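 active means inhibition above the mean over all tested compounds plus 3 SD, cut at about 4.2% in these data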;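 further: 0% = DAX1-transfected cells with DMSO and 100% = empty-vector control cells with DMSO; inhibition shows as a rise in luminescence from relieved DAX1 repression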
Target sequence (P51843 207-470 limits assumed): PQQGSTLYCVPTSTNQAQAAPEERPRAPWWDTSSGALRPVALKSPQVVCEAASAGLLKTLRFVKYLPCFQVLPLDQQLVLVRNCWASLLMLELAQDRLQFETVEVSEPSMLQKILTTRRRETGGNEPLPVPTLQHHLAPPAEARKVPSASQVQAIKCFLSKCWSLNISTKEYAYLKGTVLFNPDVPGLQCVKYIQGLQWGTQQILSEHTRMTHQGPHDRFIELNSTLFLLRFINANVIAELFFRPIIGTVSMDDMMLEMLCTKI
hgDAF12 agonist – H. glycines DAF-12 receptor agonists, primary screen, cell-based, luminescence, HEK293, GAL4 fusion, UAS-luciferase. HEK293 GAL4-hgDAF12 UAS-luciferase reporter, agonist luminescence; normalized to butyrate control. activation, % at 6.8 µM. 370,000 tested, 1.8% active;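 active means activation above a cutoff set at the mean of all screened compounds plus 3 SD, cut at about 10% in these data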;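 further: 0% = DMSO wells and 100% = sodium butyrate wells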
hcDAF12 agonist – H. contortus DAF-12 nuclear receptor activators, primary screen, cell-based, luminescence, HEK293, lit1-tk-luc reporter | HEK293 hcDAF-12 lit1-tk-luc reporter; 0% DMSO, 100% Δ7-dafachronic acid | activation, % at 6.8 µM | 370,000 tested, 1.4% active | AID 652067, 2013;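 active means activation above the mean of all tested compounds plus 3 SD, cut at about 5.5% in these data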;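 further: 100% = response to 3 µM Δ7-dafachronic acid high control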
ssDAF-12 act – S. stercoralis DAF-12 nuclear receptor activators, primary screen, cell-based, luminescence, HEK293, GRIP1 co-expression, lit1-tk-luc. Nuclear hormone receptor DAF-12 (Strongyloides stercoralis). HEK293 ssDAF-12/GRIP1 lit1-tk-luc reporter; % of 3 µM dafachronic acid response. 370,000 tested, 1% active. activation, % at 6.8 µM;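 active means activation above the mean over all tested compounds plus 3 SD, cut at about 0.9% in these data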;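 further: 0% = DMSO-only wells and 100% = 3 µM delta7-dafachronic acid wells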
DAX1 inh-2 – DAX1 (NR0B1) inhibitors on StAR promoter, primary screen, cell-based, luminescence, SF-1 (NR5A1), full-length DAX-1 | inhibition, % at 6.8 µM | 370,000 tested, 1.1% active | HEK293T StAR-luciferase reporter, SF-1/DAX-1 repression relief | AID 652010, 2013;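 active means inhibition above the mean over all tested compounds plus 3 SD, cut at about 3.6% in these data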;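 further: 0% = DAX-1 cells with DMSO and 100% = cells lacking DAX-1 with DMSO; higher inhibition means more luminescence from relief of DAX-1 repression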
Starred values were filed as active, the others as inactive; . = no result given.

SMILES	DAX1 inh-1	hgDAF12 agonist	hcDAF12 agonist	ssDAF-12 act	DAX1 inh-2
O=C(NC1CCCC1)C(c1ccc(F)cc1)N(C(=O)c1csnn1)C1CCCC1 (stereo unspecified)	5.9*	1	-2	-1	0
O=[N+]([O-])c1ccc(NN=Cc2ccccc2)nc1	2	9	4	0	2
CCOC(=O)c1cc2c(=O)c3ccccc3oc2nc1C	2	11*	3	-1	1
Cc1cccc([C@H]2[C@@H]3C=CCC[C@@H]3C(=O)N2Cc2ccccc2)c1	-1	1	0	-2	3.8*
CC(C)Oc1cccc(C(=O)NC(=S)Nc2cccnc2)c1	1	7	2	0	1
O=C(NCc1cc(Cl)cc(Cl)c1)c1ccc2nc([C@@H]3O[C@H](CO)[C@@H](O)[C@H]3O)[nH]c2c1	.	-1	0	-1	0
CC(C)NC(=O)/C(C#N)=C/c1ccc(N(C)C)o1	5.0*	3	-1	-2	0
Cc1[nH]c2ccccc2c1CC(=O)Nc1ccc(Nc2cccnc2)c(-c2cc(C(F)(F)F)cc(C(F)(F)F)c2)c1	.	2	1	-1	-2
CCN1C[C@@H]2[C@@H]3C(=O)N(Cc4ccccc4)C(=O)[C@@H]3[C@](CC)(C1=O)N2C(=O)c1ccc(Cl)cc1	.	-1	-1	-1	0
CN(C)/C=N/c1ncn(-c2ncc(C(F)(F)F)cc2Cl)n1	4.4*	8	4	-1	1
CC(=O)c1c(C)[nH]c(C(=O)N(CCc2ccccc2)Cc2ccccc2)c1C	-1	-2	5.9*	-1	0
COc1ccc(CN2C(=O)c3cccnc3C2=O)cc1S(=O)(=O)NC(C)C	5.8*	3	1	0	0
Cc1ccc(N2CC(=O)N(NC(=O)CN3CCN(c4ccccc4)CC3)CC2=O)cc1	2	-1	0	-1	-1
CCn1c(=O)c(C(=O)NNC(=O)c2ccccc2)c(O)c2ccccc21	1	4	-1	0	0
COCCNC(=O)/C(C#N)=C/c1ccc(SC)cc1	.	4	-2	-1	0
Cc1ccc(-c2nc3ccccc3nc2-c2ccccc2)cc1	1	-1	3	-1	0
COC(=O)C1=C(C)N(Cc2ccc(C(F)(F)F)cc2)C(=NCc2ccccc2)NC1c1cccc(Cl)c1 (stereo unspecified)	.	-1	5	-1	0
Cc1ccc(NC(=O)C2OCCc3ccccc32)cc1C (stereo unspecified)	2	11*	2	-1	2
COc1ccc(C2CC(=O)C(c3ccccc3OC)=CN2Cc2ccccc2)cc1 (stereo unspecified)	.	3	-3	-1	-2
O=C(O)c1ccc(/C=N/NC(=O)c2ccc3c(c2)OCCO3)cc1	0	6	5	0	1
Cc1c(-c2cc(Br)ccc2O)nc2cc3c(cc2c1C)OCO3	4.3*	5	0	-1	0
COC(=O)CSc1nnc(-c2cc(-c3ccccc3)n[nH]2)n1N	.	0	1	-2	-1
Cc1ccc(OCC(C)CN2CCC(C(O)(c3ccccc3)c3ccccc3)CC2)cc1 (stereo unspecified)	.	2	1	-1	-1
COC(=O)CN1C(=O)C(O)(CC(=O)c2ccc(C)cc2)c2cc(Br)ccc21 (stereo unspecified)	4.5*	5	-1	-1	-1
COc1cc(CN2CCC(CCC(=O)NC3CC3)CC2)cc(Cl)c1OC	5.2*	2	0	-1	0
Fc1ccc(CNCC2CCCO2)cc1 (stereo unspecified)	4.3*	-1	0	-1	0
O=C(NC(=S)N1CCCc2ccccc21)c1ccc([N+](=O)[O-])cc1	-1	1	5.6*	0	0
O=[N+]([O-])c1ccc2[nH]c(=S)sc2c1	-1	3	3	2.2*	0
COc1ccccc1C(=O)CSc1ccccn1	3	7	0	0	1
COc1ccc(-n2ccnc2CN2CCN(C3CCCC3)C(CCO)C2)cc1 (stereo unspecified)	4.7*	3	-1	-2	0
